“And” between values parts separate entries of the source, which are not always exact repeats. Equal entries are not always repeated. In all, about 210,000 compounds went through this assay and about 520 (0.25%) were called active. This is one part of a sample in which actives are shown more often than they occur. Cut-off read from the data, not from the text of the source: active = inhibition above about 50%; inactive = the rest. Where a structure was tested more than once in an assay, its records may differ in their call.
test system: Plasmodium falciparum apicoplast DNA polymerase (apPOL); experiment: Pf-apPOL inhibitors, biochemical, fluorescence (AID 1794808); conditions: Recombinant Pf-apPOL, molecular beacon fluorescence, 1.5 h; at 10 µM; stronger effect = higher value

SMILES	inhibition
COc1cc(Cl)c(NC(=O)C2CCCN(c3nccc(C)n3)C2)c(OC)c1 (centres undefined)	2.3% (inactive)
COc1ccccc1OCCNC(=O)CSc1ccc(C(F)(F)F)cc1[N+](=O)[O-]	-0.4% (inactive)
CCC(CC)C(=O)N1CCN(c2ccc([N+](=O)[O-])cc2)CC1	-4.2% (inactive)
COC(=O)c1cc(Nc2cc(F)ccc2F)c2ccccc2n1	-1.7% (inactive)
Cc1ccc(C(=O)N2CCC(CCOc3ccc(F)cc3)CC2)s1	4.5% (inactive)
Cc1cccc(NC(=O)CC2SC(=Nc3ccccc3)NC2=O)c1 (centres undefined)	2.1% (inactive)
O=Cc1ccc(OCc2ccc(I)cc2)cc1	-6.6% (inactive)
CCOC(=O)N1CCc2nn(CC(=O)NC(C)CCc3ccccc3)c(=O)cc2C1 (centres undefined)	-4.2% (inactive)
CCCOc1ccc(S(=O)(=O)NCC2CCN(S(=O)(=O)C3CC3)CC2)cc1C	-5.5% (inactive)
O=C(Nc1cc(F)c2nc(N3CCCC3)ccc2c1)c1cccc(F)c1	0.1% (inactive)
O=C(Nc1nnc(CSCc2ccccc2)s1)c1ccc(F)cc1	-1.1% (inactive)
CCc1ccc(OCC(=O)Nc2cc(OC)c(Cl)cc2OC)cc1	-9.2% (inactive)
COc1cccc2sc(=NC(=O)c3cccc(F)c3)n(C)c12	2.7% (inactive)
O=C(Nc1ccccc1[N+](=O)[O-])c1[nH]ncc1[N+](=O)[O-]	-24.6% (inactive)
Cc1ccccc1-n1nc2c(c1NC(=O)c1c(F)cccc1Cl)CS(=O)(=O)C2	-3.3% (inactive)
O=C(COc1ccc(F)cc1)Nc1nnc(C2CC(=O)N(c3ccccc3)C2)o1 (centres undefined)	4.1% (inactive)
COCCNC(=O)NCCCc1ccc(N(C)C)cc1	-1.5% (inactive)
CCCCOc1ccc(S(=O)(=O)N2CCSC2c2ccccc2)cc1 (centres undefined)	-1.1% (inactive)
O=C(Nc1ncc(Cc2cccc(C(F)(F)F)c2)s1)c1ccc(-n2cnnn2)cc1	-2.3% (inactive)
CC(=O)Nc1ccc(C(=O)N2CCN(c3cccc(Cl)c3)CC2)cc1	9.7% (inactive)
O=C(NCCC1=CCCCC1)C(=O)NCC(c1ccc2c(c1)OCO2)N1CCOCC1 (centres undefined)	-1.8% (inactive)
O=C(NCC(O)c1ccsc1)c1cccc2ccccc12 (centres undefined)	-3.1% (inactive)
O=C1C(Nc2ccccc2)=CC(c2ccc([N+](=O)[O-])cc2)N1c1ccccc1 (centres undefined)	8.9% (inactive)
O=C(NCCc1ccccc1)C1CCN(S(=O)(=O)c2ccc(Br)s2)CC1	-9% (inactive)

SMILES	inhibition
COc1ccc(C2=NOC(C(=O)NCCc3ccccc3)C2)cc1OC (centres undefined)	-10.3% (inactive)
COc1ccc(/C=C2\N=C(c3cc(OC)c(OC)c(OC)c3)OC2=O)cc1	-0.6% (inactive)
O=C(NC1CCCCC1)c1ccccc1NC(=O)C1COc2ccccc2O1 (centres undefined)	-3.8% (inactive)
O=C(Cc1ccsc1)N1CCn2cnnc2C1	0.2% (inactive)
COc1cccc(/C=c2\sc3nc(=O)c(C)nn3c2=O)c1	1.4% (inactive)
COC(=O)Nc1nc(CC(=O)NCc2ccco2)cs1	-1.8% (inactive)
O=C(CCCn1cccc1)Nc1nc(-c2ccco2)cs1	0.6% (inactive)
O=C(CCCc1ccccc1)Nc1cccc(Cl)c1	-10.9% (inactive)
CC(C)CC1=NN(C(=O)c2cccc(Cl)c2)C(O)(C(F)(F)F)C1 (centres undefined)	2% (inactive)
CCOC(=O)c1ccc(NS(=O)(=O)c2c[nH]c(=O)[nH]c2=O)cc1	-10.5% (inactive)
CC(=O)N1CCc2sc(S(=O)(=O)N3CCN(c4ccccc4F)CC3)cc2C1	-5.6% (inactive)
N#CC(C#N)=C1SCN(c2cccc(Cl)c2)CS1	66.2% (active)
O=C(CSc1ccc(C(F)(F)F)cc1[N+](=O)[O-])NCCOc1ccccc1	57.6% (active)
CC(C)(C)C(O)CCNC(=O)C(=O)NCc1ccccc1 (centres undefined)	-5.8% (inactive)
Cc1cc(Cl)ccc1NC(=O)CCc1ccccc1	52.8% (active)
Cc1cccc(OCCNC(=O)CSc2ccc(C(F)(F)F)cc2[N+](=O)[O-])c1	-4.3% (inactive)
CCN(CC)S(=O)(=O)c1ccc(Cl)c(C(=O)O)c1	-5% (inactive)
COc1cccc(-c2n[nH]c(C)c2NC(=O)C(C)C)c1	-6.9% (inactive)
CC(C=CC=C(C)C(=O)OC1OC(COC2OC(CO)C(O)C(O)C2O)C(O)C(O)C1O)=CC=CC=C(C)C=CC=C(C)C(=O)OC1OC(COC2OC(CO)C(O)C(O)C2O)C(O)C(O)C1O (centres undefined)	-1.1% (inactive)
Fc1ccc(-c2nc(-c3ccc(Cl)cc3)no2)cc1	-2.6% (inactive)
Cc1ccc2c(c1)C(=O)C(=O)S2	53.9% (active)
O=C(Nc1ccc(F)c(Cl)c1)c1noc2c1CCCCC2	-2.8% (inactive)
Cc1ccc2nc3c(nc2c1)C(=O)c1ccccc1C3=O	-3.7% (inactive)
NC(=O)c1cc2cc(Br)ccc2oc1=Nc1ccc(F)cc1	5.9% (inactive)

SMILES	inhibition
COc1ccc(C(O)=C2C(=O)C(=O)N(CCN3CCOCC3)C2c2ccccc2F)cc1OC (centres undefined)	-2.5% (inactive)
CCN1C2=C(C(=O)CC(C)(C)C2)C(c2cc(Cl)c(O)c(OC)c2)C2=C1CC(C)(C)CC2=O	6.7% (inactive)
Cc1ccc(F)c(NC(=O)CCc2ccccc2)c1	-10.7% (inactive)
Cc1ccc(-n2cc(C(=O)Nc3ccc4c(c3)OCCO4)c3ccccc3c2=O)cc1C	-2.6% (inactive)
O=C(C=Cc1ccco1)NCC1COC2(CCCCC2)O1 (centres undefined)	-8.3% (inactive)
COc1ccc(Cl)cc1NC(=O)CN(c1ccccc1)S(=O)(=O)c1ccccc1[N+](=O)[O-]	-6.5% (inactive)
COc1cc(OC)c(N2C(=O)NC3CC2(C)Oc2ccccc23)cc1Cl (centres undefined)	-6.1% (inactive)
COc1ccccc1N1CCN(CC(=O)Nc2ncc(C)s2)C1=O	-2.4% (inactive)
COc1ccccc1OCC(=O)N1CCCCC1CCN1CCCCCC1 (centres undefined)	-10.1% (inactive)
COc1ccc(-c2c3c(=O)n(C)c(=O)n(C)c3cn2-c2ccc(Br)cc2)cc1	73.4% (active)
CCN(CC)CCCNC(=O)C1CCN(S(=O)(=O)N2CCC3(CC2)OCCO3)CC1	-18.9% (inactive)
Cc1cccc(NC(=O)c2cc3c(CO)cnc(C)c3oc2=Nc2ccc3c(c2)OCO3)c1	-0.2% (inactive)
N/C(=N\OC(=O)CCCc1ccccc1)c1ccc(Cl)cc1	5.3% (inactive)
O=C(c1cc(F)cc(F)c1)N1CCC(c2cnn(-c3cccc(F)c3)c2)CC1	-5.6% (inactive)
Cc1cc(C)cc(-c2nc(-c3ccc4c(c3)oc(=O)n4C)no2)c1	0.7% (inactive)
c1ccc(-c2nnc(SCc3nc4ccccc4[nH]3)o2)cc1	-3% (inactive)
COc1ccc(CCNC(=O)C2c3ccccc3C(=O)N2Cc2ccc(C)cc2)cc1OC (centres undefined)	-9.1% (inactive)
O=C(Nc1ccc(-c2nc3ccccc3[nH]2)cc1)c1cccc(F)c1	-15.5% (inactive)
CC(=O)N1CCc2cc(N3CC(C(=O)Nc4cccc(F)c4)CC3=O)ccc21 (centres undefined)	-3.7% (inactive)
O=C(NCCc1ccccc1)N1CCC(n2c(-c3ccoc3)nc3cccnc32)C1 (centres undefined)	-2% (inactive)
CCCCOc1ccccc1/C=c1\sc2ncnn2c1=O	10.1% (inactive)
CCCNc1cc(N2CCC(CCC(=O)NC(C)C)CC2)ncn1	-1.9% (inactive)
O=C1CCCC2=C1C(c1ccccn1)C1=C(CCCC1=O)O2	-0.8% (inactive)
Cc1ccc(CC(=O)NC2CCN(c3cc(C)cc(C)c3)C2=O)cc1 (centres undefined)	-5.7% (inactive)

SMILES	inhibition
Cc1ccc2c(c1)C(=O)CC(c1cc(Br)cc3c1OCOC3)O2 (centres undefined)	-13.6% (inactive)
Cc1nc(N2CCC(C(N)=O)CC2)nc(NCc2ccco2)c1[N+](=O)[O-]	-9.6% (inactive)
COCC(=O)N1CCCCC1c1nncn1CC1CC1 (centres undefined)	3.4% (inactive)
CCS(=O)(=O)Oc1ccccc1-c1nc2cc(Cl)ccc2o1	-3.6% (inactive)
COc1cccc(NC(=O)c2cncc(-c3ccc(F)cc3)c2)c1	1.8% (inactive)
Cn1nc(-c2nnc(-c3ccccc3Cl)o2)c2c1CCN(C(=O)CCc1ccccc1)C2	-2.8% (inactive)
C(=Nc1ccccc1-n1cccc1)c1cnc(-c2ccccc2)[nH]1	-2.2% (inactive)
COc1ccc(NC(=O)CSc2nc3c(cnn3-c3ccc(C)cc3)c(=O)[nH]2)c(OC)c1	3.2% (inactive)
O=C(CSc1nnc(NC(=O)c2cc(-c3ccco3)on2)s1)NC1CCCC1	60.9% (active)
CC(C)(C)NC(=O)N1CCC(CNC(=O)C(=O)Nc2cc(F)ccc2F)CC1	-4.8% (inactive)
O=C(Nc1ccc(Cl)cc1)NC1(C(F)(F)F)Oc2ccccc2O1	1.5% (inactive)
Cc1c(Cl)ccc(NC(=O)C2CCCN2S(=O)(=O)c2ccccc2)c1Cl (centres undefined)	-7.1% (inactive)
CN1CCC(N2CCN(C(=O)C3CCc4sc(C(=O)N5CCCC5)cc4C3)CC2)CC1 (centres undefined)	-2.3% (inactive)
C=CCNC(=O)CCSc1ccc(Cl)cc1	0.6% (inactive)
CN1CCN(C(=O)C2CCC(=O)N2Cc2ccccc2Cl)CC1 (centres undefined)	-11.4% (inactive)
CCN(Cc1cc(-c2ccc(C)cc2C)on1)C(=O)c1cccs1	3.3% (inactive)
CCN(CC)CCNC(=O)C(=O)NCC1OCCN1S(=O)(=O)c1ccc(F)cc1 (centres undefined)	-1.4% (inactive)
O=[N+]([O-])c1ccc(-c2noc(COc3ccc(Cl)cc3Cl)n2)cc1	1.6% (inactive)
CCNC(=O)c1nsc2ccc(C)cc12	-1.8% (inactive)
Cc1cccc(NC(=O)N2CC(c3nc(C)no3)C3(CCOCC3)C2)c1 (centres undefined)	-0.4% (inactive)
c1ccc2[nH]c(CSc3nc4ccccc4[nH]3)nc2c1	86% (active) and -1.3% (inactive)
COc1ccc2nc(SC)[nH]c2c1	-6.5% (inactive)
